Measured values taken from PubChem BioAssay (NCI).
The panel holds about 83,000 compounds, 20% with a hit somewhere; the sample as a whole holds those more often.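 The endpoint reported here, percent growth, reads 100 for growth as untreated, 0 for no net growth and -100 for all cells dead.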 Values without a mark were called inactive. The source made the active and inactive calls. Rule for the calls: active = growth percent below 10; inactive = the rest.

Columns and labels:
Experiment in all cases: NCI-60 one-dose screen, 48 h (100 = growth as untreated, 0 = no growth, -100 = all killed)
Settings in all cases: 10 µM unless noted
DU-145 prostate = tested on: DU-145 prostate
K-562 leukemia = tested on: K-562 leukemia
MALME-3M melanoma = tested on: MALME-3M melanoma
MDA-MB-231 breast = tested on: MDA-MB-231 breast
RXF 393 renal = tested on: RXF 393 renal
SF-268 CNS = tested on: SF-268 CNS
SF-295 CNS = tested on: SF-295 CNS
SF-539 CNS = tested on: SF-539 CNS
UACC-257 melanoma = tested on: UACC-257 melanoma
M14 melanoma = tested on: M14 melanoma
HCT-15 colon = tested on: HCT-15 colon
HT29 colon = tested on: HT29 colon
SNB-75 CNS = tested on: SNB-75 CNS
U251 CNS = tested on: U251 CNS
PC-3 prostate = tested on: PC-3 prostate
UACC-62 melanoma = tested on: UACC-62 melanoma
LOX IMVI melanoma = tested on: LOX IMVI melanoma
SK-MEL-28 melanoma = tested on: SK-MEL-28 melanoma
SNB-19 CNS = tested on: SNB-19 CNS
SK-MEL-5 melanoma = tested on: SK-MEL-5 melanoma

SMILES	growth (DU-145 prostate)	growth (K-562 leukemia)	growth (MALME-3M melanoma)	growth (MDA-MB-231 breast)	growth (RXF 393 renal)	growth (SF-268 CNS)	growth (SF-295 CNS)	growth (SF-539 CNS)	growth (UACC-257 melanoma)	growth (M14 melanoma)	growth (HCT-15 colon)	growth (HT29 colon)	growth (SNB-75 CNS)	growth (U251 CNS)	growth (PC-3 prostate)	growth (UACC-62 melanoma)	growth (LOX IMVI melanoma)	growth (SK-MEL-28 melanoma)	growth (SNB-19 CNS)	growth (SK-MEL-5 melanoma)
C[C@H]1[C@H](C)CC[C@]2(CO)CC[C@]3(C)C(=CC[C@@H]4[C@@]5(C)Cc6c([nH]c7ccccc67)C(C)(C)[C@@H]5CC[C@]43C)[C@H]12	71.1%	52.4%	46.9%	88.8%	84.1%	74.5%	81.2%	96%	108%	92.8%	100%	68.1%	87.6%	72.4%	68.5%	81.4%	79.1%	79.6%		
Clc1nc(Cl)c2ncn(CC3(Cn4cnc5c(Cl)nc(Cl)nc54)COC3)c2n1	-100% (active)	-70.4% (active)	-69.8% (active)	-88.9% (active)		-73.7% (active)	-83.6% (active)	-93.4% (active)	-90.9% (active)	-92.7% (active)	-89.9% (active)	-70.1% (active)	-96.6% (active)	-95.9% (active)	-98.4% (active)	-92.4% (active)	-89.2% (active)		-99.1% (active)	-96.2% (active)
COc1ccc(NC(=O)c2sc3nc(C)c(C(O)c4ccc(OC)cc4)cc3c2N)cc1 (centres undefined)	25.6%	9.99% (active)	63.7%	22.1%		42%	-1.07% (active)	-11.4% (active)	60.4%	24.7%	16.3%	4.97% (active)	-16% (active)	25.9%	22.6%	31.6%	40.5%		71.2%	9.53% (active)
Cc1ccc(Nc2cc(=S)nc(N)[nH]2)cc1C	102%	92.9%	100%	80.6%	107%	100%	98.6%	96.4%	103%	93.7%	104%	94.3%	78.1%	92.1%	90.7%	89.2%	105%	101%		102%
CCCC/C(=N\N=C(N)N)c1ccc(F)cc1	44.1%	10.4%	40.6%	59.3%	-5.71% (active)	45.2%	18.4%	11.7%	44.1%	13.7%	23.4%	1.87% (active)	-1.82% (active)	32.1%	26.3%	45.3%	26.5%	54%		2.87% (active)
CC1(c2ccccc2)NC(=O)N(CC(=O)Nc2cccc(I)c2)C1=O (centres undefined)	106%	91.7%	75.3%	75%		89.7%	94%	89.9%	84.9%	102%	92.9%	95.9%	66.8%	88.7%	67.9%	74%	93.8%		84.7%	31.1%
O=S(=O)(NCCNc1nccc(-c2c(-c3cccc(F)c3)nc3occn23)n1)c1cccc2ccccc12	53.3%	19%	56.1%	58.5%		38.6%	58.6%	96.7%	77.4%	54.8%	41.5%	34.2%	61.4%	59.7%	30.6%	45.1%	59.7%	73%	67.1%	30%
COc1cc2nc(-c3ccc(C(F)(F)F)cc3)cc(OCCCN3CCC(O)CC3)c2cc1OC	28.3%	6.21% (active)	43.9%	11.2%	42.1%	49.9%	-43.5% (active)	45.5%	-8.17% (active)	-55.9% (active)	9.78% (active)	9.01% (active)	-7.26% (active)	46.3%	40.6%	-31.3% (active)	-74.4% (active)			-56.3% (active)
NC(=S)N/N=C(\c1ccc(Cl)cc1)C1CC1	99%	38.3%	87.1%	70%	104%	98.2%	83.1%	88.6%	63.7%	87.7%	84.3%	50.6%	83.7%	92.1%	77.9%	87.3%	94.2%	98.7%		89.1%
CC1(C)CCCN1CCCN1c2ccccc2Sc2ccc(Cl)cc21	78.5%	14.2%	67.2%	45.5%		76.3%	68.2%	78.2%	105%	39.1%	50.7%	26.4%	91%	58.3%	52.6%	75.6%	57.9%	72%	69.1%	2.18% (active)
COc1ccc(/C=N/C2=C(C#N)C(c3ccccc3[N+](=O)[O-])c3ccc4ccccc4c3O2)cc1 (centres undefined)	100%	80.2%	89.8%	77.7%	109%	87.4%	94.9%	97.3%	102%	90.4%	75.3%	112%	61.3%			81.1%	90.3%	113%	96.6%	
COc1ccc(-c2nc(N/N=C/c3cccc(O)c3)nc(N3CCOCC3)c2C#N)cc1	56%	58.3%	65.9%	74.9%		78.8%	69.7%	54.5%	57.9%	57.5%	46.9%	72.6%	23.6%	58.9%	56.5%	90.1%	79.6%		85.9%	80.1%
CC(C)CN(C(=O)c1ccc(Cl)cc1)c1c(N)n(CC(C)C)c(=O)[nH]c1=O	112%	103%	102%	96.1%		92.3%	84.7%	43.7%	103%	109%	111%	111%	88.4%	98.8%	89.8%	88.7%	102%	107%	96.6%	37.6%
O=C(/C=C/c1ccc[nH]1)c1ccc(-n2ccc(C(F)(F)F)n2)cc1	96.4%	68.1%	86%	22.7%	50%	34.2%	70.2%	14.3%	96.7%	94.5%	86.6%	97.3%	51.6%			90.3%	97.1%	103%	75.5%	99.9%
COc1cccc(/C=C2\COc3ccc(-c4ccccc4)cc3C2=O)c1	-40.2% (active)	-2.92% (active)	101%	32.3%		4.23% (active)	-44.8% (active)	-29.8% (active)	49.2%	23.6%	-36.9% (active)	12.9%	10.9%	-56.1% (active)	19.4%	38%	-85.5% (active)	-36.5% (active)	64.7%	24%
COc1ccc2c(c1)OC13Oc4cc(OC)ccc4C=C1CCCC3=C2	33.9%	23.5%	70.3%	32%	16%	38.5%	78.6%	84.5%	52.5%	31.5%	12.8%	8.16% (active)	74.6%	35%	23.6%	14.8%	-32.1% (active)	63%		40.3%
CC(C)NC(=O)N1C(=O)CCC1NNC(=O)c1ccc([N+](=O)[O-])cc1 (centres undefined)	103%	98.6%	101%	108%	123%	100%	105%	97.7%	111%	100%	107%	106%	102%	109%	107%	98.1%	93.9%	98.4%		105%
